According to PubChem BioAssay (EPA / NIEHS):
Results filed as inconclusive are left out. Some structures have more than one record in an assay (separate samples or runs), and their calls can disagree. The source made the active and inactive calls. The calls were made as follows: active = hit-call score of the fitted dose curve at least 0.9, where 1 is the maximum; inconclusive = response in the unintended direction; inactive = score below 0.9.

What was measured:
[1] = target: guinea pig Opioid, Kappa 1 Receptor (OpiateK), OPRK1 (gene 100135587) (UniProt P41144); assay: NVS_GPCR_gOpiateK: NovaScreen (NVS) G Protein-Coupled Receptor Assay for guinea pig Opioid, Kappa 1 Receptor (OpiateK) (AID 2283252);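 also: active means reduced radioligand binding relative to DMSO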
Sequence of guinea pig Opioid, Kappa 1 Receptor (OpiateK), OPRK1 (gene 100135587) (P41144 whole entry, looked up): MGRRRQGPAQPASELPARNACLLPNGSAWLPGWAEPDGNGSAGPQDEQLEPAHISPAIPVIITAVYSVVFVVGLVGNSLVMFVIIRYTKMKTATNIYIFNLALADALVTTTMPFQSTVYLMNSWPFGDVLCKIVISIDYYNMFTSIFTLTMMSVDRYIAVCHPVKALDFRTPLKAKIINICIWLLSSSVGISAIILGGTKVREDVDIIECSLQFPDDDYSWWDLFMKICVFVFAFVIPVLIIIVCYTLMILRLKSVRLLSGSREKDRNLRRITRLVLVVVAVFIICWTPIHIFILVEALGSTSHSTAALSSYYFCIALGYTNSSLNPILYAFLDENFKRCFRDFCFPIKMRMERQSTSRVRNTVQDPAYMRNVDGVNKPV
Procedure, shortened: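 Radioligand binding to kappa opioid receptor in guinea pig cerebellar membranes, read by filtration and scintillation at 2 h. Compounds first tested in duplicate at 25 uM, then actives in concentration series; signal loss fitted against DMSO.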

[2] = target: human Serotonin, 5-Hydroxytryptamine Receptor 6 (5HT6), HTR6 (gene 3362) (UniProt P50406); assay: NVS_GPCR_h5HT6: NovaScreen (NVS) G Protein-Coupled Receptor Assay for human Serotonin, 5-Hydroxytryptamine Receptor 6 (5HT6) (AID 2283253)
Sequence of human Serotonin, 5-Hydroxytryptamine Receptor 6 (5HT6), HTR6 (gene 3362) (P50406 whole entry, looked up): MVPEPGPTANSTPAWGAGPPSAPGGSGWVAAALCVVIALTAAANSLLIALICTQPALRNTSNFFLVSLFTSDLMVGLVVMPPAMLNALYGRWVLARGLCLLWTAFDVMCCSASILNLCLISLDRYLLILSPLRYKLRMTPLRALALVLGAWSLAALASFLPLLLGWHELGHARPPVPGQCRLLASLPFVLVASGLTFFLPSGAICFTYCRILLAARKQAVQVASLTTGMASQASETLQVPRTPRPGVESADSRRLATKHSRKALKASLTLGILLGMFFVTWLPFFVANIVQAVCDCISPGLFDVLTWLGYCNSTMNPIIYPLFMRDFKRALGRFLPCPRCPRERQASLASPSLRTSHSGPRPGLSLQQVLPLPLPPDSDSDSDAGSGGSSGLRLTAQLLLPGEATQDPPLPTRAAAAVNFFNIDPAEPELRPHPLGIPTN
Procedure, shortened: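 Filter scintillation counting of radioligand displacement from HEK293-expressed 5HT6, 1 hour post-dose, with loss of signal relative to DMSO. Single 25 uM duplicates first, with concentration series for confirmation.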

[3] = target: human Adenosine A1 Receptor (AdoRA1), ADORA1 (gene 134) (UniProt P30542); assay: NVS_GPCR_hAdoRA1: NovaScreen (NVS) G Protein-Coupled Receptor Assay for human Adenosine A1 Receptor (AdoRA1) (AID 2283254)
Sequence of human Adenosine A1 Receptor (AdoRA1), ADORA1 (gene 134) (P30542 whole entry, looked up): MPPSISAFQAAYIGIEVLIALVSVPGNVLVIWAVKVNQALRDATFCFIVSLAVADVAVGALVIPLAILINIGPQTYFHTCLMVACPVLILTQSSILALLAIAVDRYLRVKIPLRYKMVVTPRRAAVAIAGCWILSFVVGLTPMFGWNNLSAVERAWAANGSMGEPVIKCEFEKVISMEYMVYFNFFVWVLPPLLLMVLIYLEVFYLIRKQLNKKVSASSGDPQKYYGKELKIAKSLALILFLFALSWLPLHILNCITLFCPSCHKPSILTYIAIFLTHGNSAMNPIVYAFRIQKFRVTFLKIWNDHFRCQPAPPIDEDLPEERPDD
Procedure, shortened: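 Hum. cortical membranes + radioligand, cmpd 1 h; filtration, scintillation count. Readout = decrease vs DMSO. Primary 25 uM dup; hits → conc. series.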

[4] = target: human Serotonin, 5-Hydroxytryptamine Receptor 7 (5HT7), HTR7 (gene 3363) (UniProt P34969); assay: NVS_GPCR_h5HT7: NovaScreen (NVS) G Protein-Coupled Receptor Assay for human Serotonin, 5-Hydroxytryptamine Receptor 7 (5HT7) (AID 2283255);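 also: hits reduce specific radioligand binding relative to DMSO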
Sequence of human Serotonin, 5-Hydroxytryptamine Receptor 7 (5HT7), HTR7 (gene 3363) (P34969 whole entry, looked up): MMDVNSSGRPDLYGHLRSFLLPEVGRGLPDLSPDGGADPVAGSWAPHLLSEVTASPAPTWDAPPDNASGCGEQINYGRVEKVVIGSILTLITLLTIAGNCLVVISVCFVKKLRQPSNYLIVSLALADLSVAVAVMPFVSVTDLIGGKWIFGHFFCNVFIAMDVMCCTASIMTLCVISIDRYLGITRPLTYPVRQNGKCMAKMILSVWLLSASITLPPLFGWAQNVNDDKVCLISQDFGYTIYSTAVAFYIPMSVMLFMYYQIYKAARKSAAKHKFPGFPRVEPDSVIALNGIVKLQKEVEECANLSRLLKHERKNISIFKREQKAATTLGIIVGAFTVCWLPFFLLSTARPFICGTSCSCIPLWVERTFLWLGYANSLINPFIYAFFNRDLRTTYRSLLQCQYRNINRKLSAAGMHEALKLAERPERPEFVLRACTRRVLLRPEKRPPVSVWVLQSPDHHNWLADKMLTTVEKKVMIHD
Procedure, shortened: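 Filter-bound radioactivity counted after 1 h, with loss of specific radioligand binding fitted against DMSO. Membrane protein came from CHO cells expressing human 5HT7. Chemicals were tested first at 25 uM in duplicate, then in concentration series if active.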

[5] = target: human Serotonin, 5-Hydroxytryptamine Receptor 5A (5HT5A), HTR5A (gene 3361) (UniProt P47898); assay: NVS_GPCR_h5HT5A: NovaScreen (NVS) G Protein-Coupled Receptor Assay for human Serotonin, 5-Hydroxytryptamine Receptor 5A (5HT5A) (AID 2283251)
Sequence of human Serotonin, 5-Hydroxytryptamine Receptor 5A (5HT5A), HTR5A (gene 3361) (P47898 whole entry, looked up): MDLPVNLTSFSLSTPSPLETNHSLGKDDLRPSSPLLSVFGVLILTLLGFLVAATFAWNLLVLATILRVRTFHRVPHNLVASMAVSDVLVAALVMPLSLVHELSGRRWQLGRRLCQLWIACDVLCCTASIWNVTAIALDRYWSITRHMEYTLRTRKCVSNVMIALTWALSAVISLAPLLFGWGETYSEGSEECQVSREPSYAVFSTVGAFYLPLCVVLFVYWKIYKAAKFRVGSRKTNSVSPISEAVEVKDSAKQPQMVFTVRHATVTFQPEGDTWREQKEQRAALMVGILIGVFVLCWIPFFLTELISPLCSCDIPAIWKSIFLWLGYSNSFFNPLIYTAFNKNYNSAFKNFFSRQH
Procedure, shortened: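 Membranes from HEK293 cells, radioligand binding read by filtration and scintillation after 1 h. Single-concentration duplicate testing at 25 uM, then concentration-response for actives; positive-direction fitting relative to DMSO.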

[6] = target: human Adrenergic, Beta 1 Receptor (Adrb1), ADRB1 (gene 153) (UniProt P08588); assay: NVS_GPCR_hAdrb1: NovaScreen (NVS) G Protein-Coupled Receptor Assay for human Adrenergic, Beta 1 Receptor (Adrb1) (AID 2283258)
Sequence of human Adrenergic, Beta 1 Receptor (Adrb1), ADRB1 (gene 153) (P08588 whole entry, looked up): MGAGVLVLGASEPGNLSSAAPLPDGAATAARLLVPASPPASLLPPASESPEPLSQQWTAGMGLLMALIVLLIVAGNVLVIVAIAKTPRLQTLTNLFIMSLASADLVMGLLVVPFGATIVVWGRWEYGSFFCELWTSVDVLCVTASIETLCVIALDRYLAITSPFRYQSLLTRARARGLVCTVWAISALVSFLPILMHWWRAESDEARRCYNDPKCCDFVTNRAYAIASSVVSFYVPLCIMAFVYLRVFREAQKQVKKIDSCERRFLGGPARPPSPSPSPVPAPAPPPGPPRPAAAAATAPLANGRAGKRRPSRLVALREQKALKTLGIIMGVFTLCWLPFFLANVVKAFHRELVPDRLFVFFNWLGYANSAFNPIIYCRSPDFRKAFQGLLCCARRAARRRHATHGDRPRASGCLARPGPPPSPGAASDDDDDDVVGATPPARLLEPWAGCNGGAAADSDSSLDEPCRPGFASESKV
Procedure, shortened: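 Membranes/protein extracted from human neuroepithelioma cells, radioligand competition binding read by filtration and scintillation 2 h post-dose. Single 25 uM duplicate screen, then concentration-response follow-up; DMSO as negative control.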

[7] = target: human Adenosine A2a Receptor (AdoRA2a), ADORA2A (gene 135) (UniProt P29274); assay: NVS_GPCR_hAdoRA2a: NovaScreen (NVS) G Protein-Coupled Receptor Assay for human Adenosine A2a Receptor (AdoRA2a) (AID 2283256)
Sequence of human Adenosine A2a Receptor (AdoRA2a), ADORA2A (gene 135) (P29274 whole entry, looked up): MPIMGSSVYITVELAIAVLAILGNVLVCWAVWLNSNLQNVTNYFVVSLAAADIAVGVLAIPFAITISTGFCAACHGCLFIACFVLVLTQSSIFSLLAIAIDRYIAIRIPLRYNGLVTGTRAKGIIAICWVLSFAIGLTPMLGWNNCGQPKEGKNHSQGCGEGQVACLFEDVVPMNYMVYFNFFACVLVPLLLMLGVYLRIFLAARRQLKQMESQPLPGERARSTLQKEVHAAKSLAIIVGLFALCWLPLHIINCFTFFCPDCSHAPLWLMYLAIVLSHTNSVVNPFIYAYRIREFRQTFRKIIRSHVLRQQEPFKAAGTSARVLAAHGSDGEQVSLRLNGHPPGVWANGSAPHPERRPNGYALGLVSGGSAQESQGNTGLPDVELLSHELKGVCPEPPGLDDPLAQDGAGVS
Procedure, shortened: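 Compounds screened in duplicate at 25 uM, with actives followed up in concentration series, for displacement of a radioligand from HEK293-derived receptor protein. Bound counts read by filter scintillation at 1.5 hours, DMSO as baseline.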

[8] = target: human Adrenergic, Beta 3 Receptor (Adrb3), ADRB3 (gene 155) (UniProt P13945); assay: NVS_GPCR_hAdrb3: NovaScreen (NVS) G Protein-Coupled Receptor Assay for human Adrenergic, Beta 3 Receptor (Adrb3) (AID 2283262)
Sequence of human Adrenergic, Beta 3 Receptor (Adrb3), ADRB3 (gene 155) (P13945 whole entry, looked up): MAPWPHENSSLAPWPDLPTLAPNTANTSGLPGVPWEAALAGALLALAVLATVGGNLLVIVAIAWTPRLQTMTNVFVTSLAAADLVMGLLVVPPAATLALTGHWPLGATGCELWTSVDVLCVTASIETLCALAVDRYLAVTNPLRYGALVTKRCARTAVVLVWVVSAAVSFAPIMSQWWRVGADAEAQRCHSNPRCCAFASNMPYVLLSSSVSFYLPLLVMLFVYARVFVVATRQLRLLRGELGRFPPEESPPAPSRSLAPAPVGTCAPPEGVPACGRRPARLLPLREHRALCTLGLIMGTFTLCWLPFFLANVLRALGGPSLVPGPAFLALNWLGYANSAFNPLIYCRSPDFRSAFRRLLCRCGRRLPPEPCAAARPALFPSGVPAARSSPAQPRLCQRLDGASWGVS
Procedure, shortened: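 A cell-free filter binding assay read by scintillation counting, with displacement of a specific radioligand measured after 1 hour. The receptor source was SK-N-MC extracts (cells pretreated with isoproterenol and 8-bromo-cAMP). Compounds were first tested at 25 uM in duplicate and then in concentration series.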

[9] = target: human Adrenergic, Alpha 2c Receptor (Adra2C), ADRA2C (gene 152) (UniProt P18825); assay: NVS_GPCR_hAdra2C: NovaScreen (NVS) G Protein-Coupled Receptor Assay for human Adrenergic, Alpha 2c Receptor (Adra2C) (AID 2283259)
Sequence of human Adrenergic, Alpha 2c Receptor (Adra2C), ADRA2C (gene 152) (P18825 whole entry, looked up): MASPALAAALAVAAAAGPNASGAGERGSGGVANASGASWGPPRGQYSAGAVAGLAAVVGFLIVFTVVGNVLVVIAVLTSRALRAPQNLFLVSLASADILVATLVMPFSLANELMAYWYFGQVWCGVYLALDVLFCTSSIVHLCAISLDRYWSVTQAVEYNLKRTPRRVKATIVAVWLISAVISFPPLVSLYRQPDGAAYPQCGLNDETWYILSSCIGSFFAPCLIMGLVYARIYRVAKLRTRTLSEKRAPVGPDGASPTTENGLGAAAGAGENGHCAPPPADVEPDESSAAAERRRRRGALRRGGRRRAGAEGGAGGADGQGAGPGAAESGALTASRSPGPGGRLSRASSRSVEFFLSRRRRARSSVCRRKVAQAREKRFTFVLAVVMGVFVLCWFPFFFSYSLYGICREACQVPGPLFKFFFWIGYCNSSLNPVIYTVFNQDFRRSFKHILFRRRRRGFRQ
Procedure, shortened: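 Screened first in duplicate at 25 uM, with actives then run as concentration series. Membranes from Sf9 cells were exposed for 1 h, and displacement of radioligand was counted after filtration, using DMSO as baseline.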

[10] = target: Beta-2 adrenergic receptor (Homo sapiens) (UniProt P07550); assay: NVS_GPCR_hAdrb2: NovaScreen (NVS) G Protein-Coupled Receptor Assay for human Adrenergic, Beta 2 Receptor (Adrb2) (AID 2283261)
Sequence of Beta-2 adrenergic receptor (Homo sapiens) (P07550 whole entry, looked up): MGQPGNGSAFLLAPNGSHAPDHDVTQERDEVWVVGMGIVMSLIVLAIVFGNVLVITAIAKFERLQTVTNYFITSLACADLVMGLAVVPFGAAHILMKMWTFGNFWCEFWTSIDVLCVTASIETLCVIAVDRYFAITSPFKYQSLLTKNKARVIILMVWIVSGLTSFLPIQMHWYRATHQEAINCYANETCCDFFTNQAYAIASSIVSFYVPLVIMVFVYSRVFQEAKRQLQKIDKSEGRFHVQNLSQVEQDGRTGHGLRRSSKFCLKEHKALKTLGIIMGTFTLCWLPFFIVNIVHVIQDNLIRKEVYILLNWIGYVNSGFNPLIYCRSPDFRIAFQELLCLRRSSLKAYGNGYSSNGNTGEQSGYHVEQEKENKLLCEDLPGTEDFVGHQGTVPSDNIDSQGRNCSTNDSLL
Procedure, shortened: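 Compounds screened in duplicate at 25 uM, then actives in concentration series. Human beta-2 receptor from CHO material, cell-free; radioligand displacement after 1 h measured by filtration and scintillation against DMSO baseline.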

O=C(N[C@H]1CN2CCC1CC2)c1cc2ccoc2cn1
outcome [1]: inactive

Oc1ccc(Cl)cc1Cl
outcome [2]: inactive

CC(C)(O)C(=O)Nc1ccc([N+](=O)[O-])c(C(F)(F)F)c1
outcome [1]: inactive

Cc1cc2c3c(c1)C(c1ccccc1)=N[C@@H](NC(=O)c1ccncc1)C(=O)N3CC2
outcome [3]: inactive | AC50 [4]: 25 µM (active)

CCC(C)(c1ccc(O)cc1)c1ccc(O)cc1
AC50 [5]: 13.4 µM (active) | outcome [1]: inactive | AC50 [2]: 6.29 µM (active) | AC50 [3]: 25 µM (active) | AC50 [4]: 15.9 µM (active)

CCCCCCCCOC(=O)c1ccccc1C(=O)OCCCCCCCC
outcome [6]: inactive

CCNc1nc(NC(C)C)nc(SC)n1
AC50 [3]: 13.7 µM (active) | AC50 [7]: 10 µM (active)

c1cc2ccc3cccc4ccc(c1)c2c34
outcome [8]: inactive

O=C(O)C(F)(F)C(F)(F)C(F)(F)C(F)(F)C(F)(F)C(F)(F)C(F)(F)C(F)(F)C(F)(F)F
AC50 [5]: 20.7 µM (active) | AC50 [4]: 16.4 µM (active) | AC50 [7]: 7.6 µM (active) | AC50 [6]: 21.3 µM (active) | AC50 [9]: 10.9 µM (active)

Oc1ccc(C(c2ccc(O)cc2)(C(F)(F)F)C(F)(F)F)cc1
AC50 [5]: 8.39 µM (active) | AC50 [1]: 14 µM (active) | AC50 [2]: 0.352 µM (active) | AC50 [3]: 16.6 µM (active) | AC50 [4]: 5.73 µM (active) | AC50 [7]: 25 µM (active) | AC50 [6]: 19.3 µM (active) | AC50 [9]: 10.7 µM (active) | AC50 [10]: 25 µM (active) | outcome [8]: inactive

CCCN(CCC)N=O
outcome [6]: inactive

Oc1c(Cl)c(Cl)c(Cl)c(Cl)c1Cl
AC50 [1]: 12.6 µM (active) | outcome [1]: inactive | outcome [3]: inactive | AC50 [7]: 13.1 µM (active)

C[C@]12CCC(=O)C=C1CC[C@@H]1[C@@H]2CC[C@]2(C)C(=O)CC[C@@H]12
outcome [1]: inactive | outcome [4]: inactive

COc1ccc(O)c(C(C)(C)C)c1
outcome [5]: inactive | AC50 [2]: 25 µM (active) | outcome [4]: inactive

O=C(O)C(F)(F)C(F)(F)C(F)(F)C(F)(F)C(F)(F)C(F)(F)C(F)(F)C(F)(F)F
AC50 [5]: 17.7 µM (active) | AC50 [7]: 10.6 µM (active) | AC50 [9]: 25 µM (active)

CCCCCCCCCC[N+](C)(C)CCCCCCCCCC
AC50 [5]: 9.63 µM (active) | AC50 [2]: 13.9 µM (active) | AC50 [4]: 5.73 µM (active) | AC50 [6]: 5.34 µM (active) | AC50 [9]: 3.53 µM (active) | AC50 [10]: 17.5 µM (active) | AC50 [8]: 7.1 µM (active)

CN(C)c1nc(=O)n(C2CCCCC2)c(=O)n1C
outcome [10]: inactive

CC(C)(c1ccccc1)c1ccc(O)cc1
AC50 [5]: 25 µM (active) | AC50 [2]: 4.96 µM (active) | AC50 [3]: 9.28 µM (active) | AC50 [9]: 9.37 µM (active)

CC1=C2C[C@H]3[C@@H](CC=C4C[C@@H](O)CC[C@@]43C)[C@@H]2CC[C@]12O[C@@H]1C[C@H](C)CN[C@H]1[C@H]2C
AC50 [1]: 1.33 µM (active)
